The source of these data is PMC7862700, “An all-to-all approach to the identification of sequence-specific readers for epigenetic DNA modifications on cytosine”.

Common to all, as to experiment: DAPPL (digital affinity profiling via proximity ligation, sequencing); 10 mM Tris-HCl pH 7.5, 50 mM NaCl, 1 mM DTT, 4% glycerol, room temperature, 30 min; GST-TFs on glutathione beads, 16-mer random dsDNA library, 0.1% formaldehyde crosslink after washing; high values mean tight binding
Common to all, as to conditions: protein: recombinant; tags: N-terminal GST; dsDNA, one strand shown

In one assay the target is T1, FLI1 (Homo sapiens, UniProt Q01543 1-452).
T1 sequence: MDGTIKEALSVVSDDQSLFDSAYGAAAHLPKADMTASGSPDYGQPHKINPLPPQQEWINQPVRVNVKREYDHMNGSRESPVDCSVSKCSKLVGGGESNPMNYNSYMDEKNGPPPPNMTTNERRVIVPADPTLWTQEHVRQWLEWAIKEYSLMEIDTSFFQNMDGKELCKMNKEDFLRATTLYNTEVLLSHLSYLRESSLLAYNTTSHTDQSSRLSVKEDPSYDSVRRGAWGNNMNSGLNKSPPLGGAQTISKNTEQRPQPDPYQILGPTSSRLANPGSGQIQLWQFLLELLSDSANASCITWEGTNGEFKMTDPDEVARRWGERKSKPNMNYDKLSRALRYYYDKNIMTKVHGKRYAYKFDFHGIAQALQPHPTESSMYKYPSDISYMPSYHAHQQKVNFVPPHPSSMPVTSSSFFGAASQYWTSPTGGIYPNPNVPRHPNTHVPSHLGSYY
The procedure, abridged:
(§1)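 Sequencing on an Illumina NextSeq500 followed washing, crosslinking with 0.1% formaldehyde, proximity ligation (BsaI/T4 ligase, 1 h, 37 °C) and PCR amplification of pools that had been incubated for 30 min at room temperature with 200 nmole of a random double-stranded 16-mer DNA library in Tris/NaCl/DTT/glycerol buffer. Each pool held DNA-barcoded human transcription factors, expressed in yeast as GST fusions and captured on glutathione beads, plus a tag-only sample. Binding signal is a hexamer's read frequency for a factor divided by its frequency in the tag-only sample.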

Another assay has as its target T2, ELK1 (Homo sapiens, UniProt P19419 1-428).
T2 sequence: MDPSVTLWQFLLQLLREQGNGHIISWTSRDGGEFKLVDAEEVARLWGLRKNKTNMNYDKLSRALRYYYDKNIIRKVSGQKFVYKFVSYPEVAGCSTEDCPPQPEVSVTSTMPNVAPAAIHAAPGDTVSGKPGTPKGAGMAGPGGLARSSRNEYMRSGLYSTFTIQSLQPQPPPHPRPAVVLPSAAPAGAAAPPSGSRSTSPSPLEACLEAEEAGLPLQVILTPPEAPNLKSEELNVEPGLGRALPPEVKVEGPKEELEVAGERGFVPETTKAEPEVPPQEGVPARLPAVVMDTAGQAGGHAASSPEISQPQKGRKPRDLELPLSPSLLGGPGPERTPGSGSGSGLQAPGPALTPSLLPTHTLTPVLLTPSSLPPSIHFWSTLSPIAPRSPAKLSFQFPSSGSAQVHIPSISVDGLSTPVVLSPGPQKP
The procedure, abridged: as §1

The target in a further assay is T3, GABPA (Homo sapiens, UniProt Q06546 1-454).
T3 sequence: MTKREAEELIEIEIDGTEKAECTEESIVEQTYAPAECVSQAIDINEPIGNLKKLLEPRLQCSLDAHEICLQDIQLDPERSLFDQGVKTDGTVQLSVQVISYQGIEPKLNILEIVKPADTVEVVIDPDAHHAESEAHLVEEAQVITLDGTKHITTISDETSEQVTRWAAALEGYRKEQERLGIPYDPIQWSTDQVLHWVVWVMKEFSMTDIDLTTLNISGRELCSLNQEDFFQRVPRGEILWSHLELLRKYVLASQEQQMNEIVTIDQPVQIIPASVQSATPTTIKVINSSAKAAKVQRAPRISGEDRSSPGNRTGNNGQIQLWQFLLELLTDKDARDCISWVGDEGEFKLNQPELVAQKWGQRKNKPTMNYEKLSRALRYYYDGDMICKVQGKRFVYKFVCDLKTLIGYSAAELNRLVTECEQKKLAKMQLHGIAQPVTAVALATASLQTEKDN
An outline of the steps: as §1

In another assay the target is T4, ERG (Homo sapiens, UniProt P11308 1-479).
T4 sequence: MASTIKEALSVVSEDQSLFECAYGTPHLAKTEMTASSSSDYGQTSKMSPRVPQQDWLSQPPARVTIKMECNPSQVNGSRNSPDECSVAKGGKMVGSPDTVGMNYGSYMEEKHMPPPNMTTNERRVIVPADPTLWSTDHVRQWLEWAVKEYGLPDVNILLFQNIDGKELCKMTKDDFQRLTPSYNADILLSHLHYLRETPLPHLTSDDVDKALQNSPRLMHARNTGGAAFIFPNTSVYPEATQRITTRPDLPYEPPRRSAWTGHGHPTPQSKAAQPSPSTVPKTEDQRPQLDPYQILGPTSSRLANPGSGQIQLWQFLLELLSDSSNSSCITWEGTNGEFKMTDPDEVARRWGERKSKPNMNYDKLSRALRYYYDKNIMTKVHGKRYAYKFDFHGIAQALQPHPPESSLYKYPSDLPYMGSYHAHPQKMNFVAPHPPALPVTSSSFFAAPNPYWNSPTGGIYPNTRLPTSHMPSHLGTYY
An outline of the steps:
as §1

The target of a further assay is ELF1 (Homo sapiens, UniProt P32519 1-619). The procedure, abridged: as §1
ELF1, sequence (P32519 whole entry): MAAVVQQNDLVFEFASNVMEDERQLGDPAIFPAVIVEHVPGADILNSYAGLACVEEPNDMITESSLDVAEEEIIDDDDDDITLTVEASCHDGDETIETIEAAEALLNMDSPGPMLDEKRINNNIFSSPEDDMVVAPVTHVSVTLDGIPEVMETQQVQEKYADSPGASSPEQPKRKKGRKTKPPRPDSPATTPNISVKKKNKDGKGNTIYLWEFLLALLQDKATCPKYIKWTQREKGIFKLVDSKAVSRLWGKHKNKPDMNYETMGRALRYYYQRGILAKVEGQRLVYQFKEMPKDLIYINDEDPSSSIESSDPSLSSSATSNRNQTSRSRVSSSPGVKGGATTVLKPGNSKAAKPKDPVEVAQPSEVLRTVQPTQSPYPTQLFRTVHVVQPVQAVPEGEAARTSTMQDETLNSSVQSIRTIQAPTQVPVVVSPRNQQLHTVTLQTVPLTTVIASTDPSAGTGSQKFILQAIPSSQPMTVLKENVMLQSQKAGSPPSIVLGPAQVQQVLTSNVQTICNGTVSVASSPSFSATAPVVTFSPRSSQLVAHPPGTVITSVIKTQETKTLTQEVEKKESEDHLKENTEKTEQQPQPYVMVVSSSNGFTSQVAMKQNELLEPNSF
For the next assay, the target named is T5, EHF (Homo sapiens, UniProt Q9NZC4 1-300).
T5 sequence: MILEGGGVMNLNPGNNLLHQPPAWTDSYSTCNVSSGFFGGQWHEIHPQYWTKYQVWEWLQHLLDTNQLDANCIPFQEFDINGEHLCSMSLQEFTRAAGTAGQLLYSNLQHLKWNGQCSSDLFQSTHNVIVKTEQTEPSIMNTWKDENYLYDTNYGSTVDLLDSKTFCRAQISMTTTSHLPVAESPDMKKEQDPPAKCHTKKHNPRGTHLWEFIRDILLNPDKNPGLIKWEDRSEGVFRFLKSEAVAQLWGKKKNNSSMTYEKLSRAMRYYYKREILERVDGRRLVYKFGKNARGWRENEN
An outline of the steps: as §1

A further assay has as its target SPI1 (Homo sapiens, UniProt P17947 1-270). The procedure, abridged:
as §1

For another assay, the target named is SPIB (Homo sapiens, UniProt Q01892 1-262). An outline of the steps:
as §1

The next assay addresses ETV5 (Homo sapiens, UniProt P41161 1-510). The procedure, abridged: as §1
Another assay addresses T6, SPIC (Homo sapiens, UniProt Q8N5J4 1-248).
T6 sequence: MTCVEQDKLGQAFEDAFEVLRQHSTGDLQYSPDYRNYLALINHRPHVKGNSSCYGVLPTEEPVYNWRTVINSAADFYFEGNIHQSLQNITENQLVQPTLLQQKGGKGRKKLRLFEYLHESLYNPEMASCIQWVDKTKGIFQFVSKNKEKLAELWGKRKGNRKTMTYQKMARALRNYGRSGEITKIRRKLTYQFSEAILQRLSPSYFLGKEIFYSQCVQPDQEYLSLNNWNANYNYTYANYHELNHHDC
An outline of the steps:
as §1

In the next assay the target is ELF4 (Homo sapiens, UniProt Q99607 1-663). The procedure, abridged: as §1
ELF4, sequence (Q99607 whole entry): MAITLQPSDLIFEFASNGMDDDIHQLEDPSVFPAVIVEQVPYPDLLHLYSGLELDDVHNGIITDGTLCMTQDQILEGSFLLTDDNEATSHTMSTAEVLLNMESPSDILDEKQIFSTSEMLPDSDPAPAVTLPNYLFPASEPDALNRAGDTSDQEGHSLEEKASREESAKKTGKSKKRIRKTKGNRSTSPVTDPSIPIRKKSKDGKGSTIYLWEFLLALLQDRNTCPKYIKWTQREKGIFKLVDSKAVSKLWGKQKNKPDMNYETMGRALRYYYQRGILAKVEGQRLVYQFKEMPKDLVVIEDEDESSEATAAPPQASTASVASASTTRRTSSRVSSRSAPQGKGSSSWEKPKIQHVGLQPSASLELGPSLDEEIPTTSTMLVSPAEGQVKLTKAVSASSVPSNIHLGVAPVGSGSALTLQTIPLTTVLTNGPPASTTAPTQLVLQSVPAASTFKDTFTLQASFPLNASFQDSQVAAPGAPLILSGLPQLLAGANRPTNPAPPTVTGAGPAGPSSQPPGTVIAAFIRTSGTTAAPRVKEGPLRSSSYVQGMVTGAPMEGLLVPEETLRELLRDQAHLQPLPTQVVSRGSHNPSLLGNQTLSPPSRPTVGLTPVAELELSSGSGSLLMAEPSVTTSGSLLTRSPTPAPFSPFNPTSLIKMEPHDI
In another assay the target is ETV1 (Homo sapiens, UniProt P50549 1-477). The procedure, abridged:
as §1

The next assay has as its target T7, ETS2 (Homo sapiens, UniProt P15036 1-469).
T7 sequence: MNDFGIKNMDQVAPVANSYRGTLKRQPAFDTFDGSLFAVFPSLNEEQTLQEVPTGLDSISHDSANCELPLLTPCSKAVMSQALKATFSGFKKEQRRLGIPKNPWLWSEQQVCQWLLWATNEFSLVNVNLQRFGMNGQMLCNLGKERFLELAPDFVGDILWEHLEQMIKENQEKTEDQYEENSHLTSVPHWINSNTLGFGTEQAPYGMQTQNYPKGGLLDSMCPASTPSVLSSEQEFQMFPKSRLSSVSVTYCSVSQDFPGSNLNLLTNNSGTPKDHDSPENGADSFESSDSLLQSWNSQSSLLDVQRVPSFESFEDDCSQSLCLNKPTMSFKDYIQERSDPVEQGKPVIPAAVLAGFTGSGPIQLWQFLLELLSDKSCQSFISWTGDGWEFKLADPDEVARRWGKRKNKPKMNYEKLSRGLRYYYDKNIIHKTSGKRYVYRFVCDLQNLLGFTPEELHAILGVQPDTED
An outline of the steps: as §1

In another assay the target is T8, ELF5 (Homo sapiens, UniProt Q9UKW6-2 1-255).
T8 sequence: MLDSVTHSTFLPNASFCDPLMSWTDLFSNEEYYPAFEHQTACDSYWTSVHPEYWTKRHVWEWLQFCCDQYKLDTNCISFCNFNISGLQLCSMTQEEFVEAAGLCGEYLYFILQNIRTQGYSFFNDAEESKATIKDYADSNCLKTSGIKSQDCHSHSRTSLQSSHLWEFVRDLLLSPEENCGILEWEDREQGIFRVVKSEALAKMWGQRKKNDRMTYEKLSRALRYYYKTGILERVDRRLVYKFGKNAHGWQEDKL
An outline of the steps: as §1

For a further assay, the target named is T9, ETV3 (Homo sapiens, UniProt P41162-2 1-143).
T9 sequence: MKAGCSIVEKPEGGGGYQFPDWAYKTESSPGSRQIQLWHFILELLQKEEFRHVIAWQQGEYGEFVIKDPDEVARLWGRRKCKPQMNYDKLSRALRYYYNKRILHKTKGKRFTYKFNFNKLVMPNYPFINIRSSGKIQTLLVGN
An outline of the steps:
as §1

ETV5, sequence (P41161 whole entry): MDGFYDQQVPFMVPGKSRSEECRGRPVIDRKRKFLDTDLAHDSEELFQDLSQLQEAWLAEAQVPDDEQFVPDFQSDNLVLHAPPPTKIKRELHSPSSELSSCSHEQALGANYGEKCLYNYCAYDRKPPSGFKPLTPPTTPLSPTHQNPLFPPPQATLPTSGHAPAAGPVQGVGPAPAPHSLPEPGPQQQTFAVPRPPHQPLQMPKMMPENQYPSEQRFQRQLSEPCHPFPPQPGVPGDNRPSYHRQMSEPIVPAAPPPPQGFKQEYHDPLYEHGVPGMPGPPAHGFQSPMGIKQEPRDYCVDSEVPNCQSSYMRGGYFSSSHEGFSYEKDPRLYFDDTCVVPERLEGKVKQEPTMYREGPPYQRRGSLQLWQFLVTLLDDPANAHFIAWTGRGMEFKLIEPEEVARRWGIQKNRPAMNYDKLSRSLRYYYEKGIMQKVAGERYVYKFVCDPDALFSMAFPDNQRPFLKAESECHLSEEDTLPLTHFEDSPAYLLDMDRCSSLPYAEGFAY
SPIB, sequence (Q01892 whole entry): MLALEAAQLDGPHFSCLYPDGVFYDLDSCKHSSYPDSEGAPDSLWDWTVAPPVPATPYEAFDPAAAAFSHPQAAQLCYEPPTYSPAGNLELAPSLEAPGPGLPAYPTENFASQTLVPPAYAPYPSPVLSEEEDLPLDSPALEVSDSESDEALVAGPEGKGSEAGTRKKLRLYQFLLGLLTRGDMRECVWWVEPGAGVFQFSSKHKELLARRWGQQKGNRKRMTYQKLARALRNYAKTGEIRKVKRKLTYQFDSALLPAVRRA
ETV1, sequence (P50549 whole entry): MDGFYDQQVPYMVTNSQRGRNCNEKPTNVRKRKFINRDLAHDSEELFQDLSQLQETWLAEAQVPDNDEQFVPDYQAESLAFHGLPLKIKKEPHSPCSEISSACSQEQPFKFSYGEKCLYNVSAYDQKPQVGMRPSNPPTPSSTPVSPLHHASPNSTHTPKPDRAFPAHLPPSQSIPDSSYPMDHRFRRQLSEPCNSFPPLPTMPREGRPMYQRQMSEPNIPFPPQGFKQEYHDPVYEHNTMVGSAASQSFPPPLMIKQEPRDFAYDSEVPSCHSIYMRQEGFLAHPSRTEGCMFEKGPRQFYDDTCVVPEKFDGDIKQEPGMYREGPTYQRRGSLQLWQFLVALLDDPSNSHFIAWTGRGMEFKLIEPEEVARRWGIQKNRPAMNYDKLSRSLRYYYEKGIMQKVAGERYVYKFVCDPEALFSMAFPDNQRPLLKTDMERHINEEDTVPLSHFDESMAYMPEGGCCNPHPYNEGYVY

Consider AAGGGT, for which the binding signal was 1 fold enrichment (6-mer frequency, TF over GST control) with FLI1; 1.01 fold enrichment (6-mer frequency, TF over GST control) with ELK1; 1.01 fold enrichment (6-mer frequency, TF over GST control) with GABPA; 1 fold enrichment (6-mer frequency, TF over GST control) with ERG; 1.01 fold enrichment (6-mer frequency, TF over GST control) in the assay with ELF1; 1.01 fold enrichment (6-mer frequency, TF over GST control) with EHF. For the same sequence, the binding signal in the assay with SPI1 is 1.05 fold enrichment (6-mer frequency, TF over GST control); in the assay with SPIB, 1.04 fold enrichment (6-mer frequency, TF over GST control); with ETV5, 1.05 fold enrichment (6-mer frequency, TF over GST control); with SPIC, 1.08 fold enrichment (6-mer frequency, TF over GST control); in the assay with ELF4 it was 1.01 fold enrichment (6-mer frequency, TF over GST control); with ETV1 it was 1.05 fold enrichment (6-mer frequency, TF over GST control). The binding signal in the assay with ETS2 was 1.07 fold enrichment (6-mer frequency, TF over GST control); with ELF5 it was 1.04 fold enrichment (6-mer frequency, TF over GST control); in the assay with ETV3 it was 1.05 fold enrichment (6-mer frequency, TF over GST control).
